The panel holds about 83,000 compounds, 20% with a hit somewhere; the sample as a whole holds those more often.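 Values shown are percent growth following 48 h exposure of cells in 96-well plates to a single concentration of compound; below 10 was considered active.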 Unmarked numbers belong to inactive results. Calls of active or inactive are those of the source.

The test system of the test is SW-620 colon. Put plainly: NCI-60 one-dose screen, 48 h (100 = growth as untreated, 0 = no growth, -100 = all killed). Conditions: 10 µM unless noted.
For the molecule `O=S(=O)(NCCNc1nccc(-n2cnc3ccccc32)n1)c1ccc(Br)cc1`, the growth was 110%.

Turning to `NS(=O)(=O)c1ccc(Nc2nc(N/N=C/c3ccccn3)nc(Nc3ccccc3)n2)cc1`, the growth was -17.8% (active). For the molecule `NC(N)=Nc1ccc(Oc2cccc(Nc3ccc(Br)c(C(F)(F)F)c3)c2)cc1`, the growth is -31% (active). The result for `O=c1[nH]c2ccccc2cc1CSc1ccccc1Nc1nccc(-c2ccc(Cl)cc2)n1` reads 101%; that for `COc1ccccc1C(=O)Nc1cccc2c1C(=O)C(=O)C=C2`, 94.2%; that for `CCO/C=N/C1=C(C#N)C(c2ccc(F)cc2)c2sc3c(C)cccc3c2O1` (stereo unspecified), 19.6%. Consider `O=C(NNc1nc2cc(F)ccc2n2c(CN3CCCC3)ccc12)c1cnccn1`, for which the growth is 22.3%. In the case of `COc1cc(-c2nn(C(C)(C)C)cc2-c2ccnc(NCCCNS(=O)(=O)c3ccccc3)n2)ccc1Cl` it was 90.3%; in that of `O=C(NCc1ncc[nH]1)c1ccc(-c2nc3ccc4[nH]ncc4c3c3c2CCCC3)cc1`, 5.4% (active). The result for `O=C(NNc1nc2cc(F)ccc2n2c(CO)ccc12)c1cnccn1` reads 21.3%. The result for `O=[N+]([O-])c1cc(/C=N/Nc2nc(N/N=C/c3ccc(Cl)c([N+](=O)[O-])c3)nc(N3CCCCC3)n2)ccc1Cl` reads 63.7%; that for `COc1c(N2CC3CCCNC3C2)c(F)cc2c(=O)c(C(=O)N/N=C/c3ccccc3)cn(C3CC3)c12` (stereo unspecified), 102%. As for `O=C(CNc1nc(-c2cccc([N+](=O)[O-])c2)cs1)Nc1cccc(Cl)c1`, the growth was 105%. As to `O=S(=O)(NCCNc1nccc(-n2cnc3ccccc32)n1)c1ccc(C(F)(F)F)cc1`, the growth was 83.5%. In the case of `CC(C)(C)c1ccc(C(=O)Nc2sc3c(c2C(N)=O)CC/C(=N\O)C3)cc1` it was 17.6%; in that of `CC(=O)c1nnn(-c2c(C(=O)n3nc(C)cc3C)sc(=S)n2-c2ccccc2)c1C`, 112%. The result for `CNC(=O)c1c(NC(=O)c2ccccc2C(F)(F)F)sc2c1CCC(=O)C2` reads 21%. The result for `O=C(NNc1nc2cc(F)c(F)cc2n2cccc12)c1cnccn1` reads 27.4%; that for `COc1cc(Nc2c(C#N)cnn3cc(-c4cnn(CC(C)(C)O)c4)cc23)ccc1Cl`, 56.5%.

On to `CCCCCCCn1cc2c(N[C@H](C)c3ccccc3)ncnc2n1`, for which the growth was 117%. Regarding `O=C(Cn1cc(-c2ccccc2)nn1)Nc1nc(-c2ccc(Cl)cc2)cs1`, the growth is 108%. In the case of `CCOC(=O)C(=O)CC(=O)N1C(=S)NC(=O)C1CC(C)C` (stereo unspecified) it was 106%. The result for `O=C1Nc2ccccc2/C1=C/c1ccc(CO)n1-c1ccc(Cl)cc1` reads 32.4%; that for `CCO/C=N/C1=C(C#N)C(c2ccc(OC)cc2)c2sc3c(CC)cccc3c2O1` (stereo unspecified), 35.3%. `O=C1[C@@H]2Cc3c([nH]c4ccccc34)[C@H](c3c(Cl)cccc3Cl)N2C(=O)CN1C1CCN(CC2CCCCC2)CC1`: the growth was 10.2%. The result for `Cc1nn(-c2ccccc2)c2ncnc(N/N=C/c3cccc(O)c3)c12` reads 34%; that for `CS(=O)(=O)Nc1cc(-c2ccc3ncc(C#N)c(NCc4cccc(F)c4)c3c2)cnc1Cl`, 6.55% (active).

Consider `Cc1ccc(-n2cc(/C=C/C(=O)c3ccc(O)cc3)c(-c3ccc(S(C)(=O)=O)cc3)n2)cc1`, for which the growth was 34%. The result for `CC1(C)NCCC[C@]2(C)[C@H]3C/C(=N\O)C4[C@@H]5C[C@@](C)(CO)CC[C@]5(C)CC[C@@]4(C)[C@]3(C)CC[C@@H]12` (stereo partly specified) reads 103%.

Take `C#CCNC1CCC(c2csc(C#C)n2)=C1C` (stereo unspecified): the growth was 108%. Turning to `NS(=O)(=O)c1ccc(Nc2nc(Nc3ccccc3)nc3nnc(SCC(=O)NC4CCCCC4)n23)cc1`, the growth is 106%.

On to `O=C(CNc1nc(-c2cccc([N+](=O)[O-])c2)cs1)Nc1cccc([N+](=O)[O-])c1`, for which the growth was 1.81% (active). The result for `O=C(CSc1nc2ccccc2c(=O)n1-c1ccc(Cl)cc1)N/N=C/c1ccc(N2CCCCC2)cc1` reads 65.9%. The result for `O=C(c1ccc(Cl)cc1)C1[C@H](c2ccc(Cl)cc2)[C@@H](c2ccccc2)NC12C(=O)Nc1ccccc12` (stereo partly specified) reads 54%; that for `CC(=O)c1ccc(Nc2nc(SCC(C)C)nc(-c3ccc(F)cc3)c2C#N)cc1`, 110%; that for `Fc1ccc(-c2cc3nc(C(Cl)Cl)nc(-c4ccc(F)cc4)n3n2)cc1`, -29.3% (active).

The record behind these values is PubChem BioAssay (NCI).
